Assay outcomes (PubChem)
Sampled rows, rich in hits. Any-hit rate of the full collection: about 3.9%.
WT yeast gro inh = growth inhibition of WT yeast, mitochondrial fusion screen | mitochondrial fusion phenotypic screen, WT strain | inhibition, % at 10 µM | 190,000 tested, 2.1% active | AID 1362; in the data active means inhibition above about 58%; tested in S. cerevisiae
PHOSPHO1 inh = PHOSPHO1 (human) inhibition. Q8TCT1. recombinant PHOSPHO1, absorbance phosphatase assay. inhibition, % at 13.3 µM. 290,000 tested, 1.1% active. AID 1565; in the data active means inhibition above about 60%
Target sequence (Q8TCT1 whole entry, looked up): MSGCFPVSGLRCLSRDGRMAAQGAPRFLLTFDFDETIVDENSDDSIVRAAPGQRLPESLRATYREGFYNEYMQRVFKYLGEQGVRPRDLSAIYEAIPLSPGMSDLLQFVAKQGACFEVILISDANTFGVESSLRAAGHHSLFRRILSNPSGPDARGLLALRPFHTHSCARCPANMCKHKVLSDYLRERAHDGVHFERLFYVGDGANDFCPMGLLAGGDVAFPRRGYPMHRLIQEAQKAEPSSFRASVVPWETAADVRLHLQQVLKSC
Rtt109 Vps75 = C. albicans Rtt109 histone acetyltransferase inhibition; inhibition, % at 34.9 µM; purified Rtt109/Vps75, ThioGlo CoA-SH fluorescence, 4 h; Q5AAJ8; 330,000 tested, 0.16% active;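 active means inhibition of at least 50% in every replicate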
Target sequence (Q5AAJ8 whole entry, looked up): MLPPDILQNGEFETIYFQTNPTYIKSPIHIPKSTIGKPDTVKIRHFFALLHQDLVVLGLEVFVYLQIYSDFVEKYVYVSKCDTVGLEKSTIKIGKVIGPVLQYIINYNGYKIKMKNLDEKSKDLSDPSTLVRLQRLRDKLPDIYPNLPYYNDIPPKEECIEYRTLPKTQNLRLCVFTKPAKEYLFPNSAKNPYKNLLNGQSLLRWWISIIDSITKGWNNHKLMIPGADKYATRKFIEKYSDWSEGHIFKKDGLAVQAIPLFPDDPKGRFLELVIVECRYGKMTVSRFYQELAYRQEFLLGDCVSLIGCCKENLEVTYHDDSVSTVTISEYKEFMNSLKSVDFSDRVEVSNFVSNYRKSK
Platelet DG rel = modulates dense granule release in human platelets. inhibition, %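 (compounds screened at 7.5 µM in platelet-rich plasma)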. human platelet-rich plasma, SFLLRN dense granule ATP release, luminescence. 300,000 tested, 0.22% active;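 active means mean replicate score, as percent of positive control, at or above 50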
TPT1 inhibitor = C. albicans TPT1 enzyme inhibition; inhibition, % at 5 µM; AID 1962; 300,000 tested, 0.81% active; recombinant caTPT1, FP RNA substrate dephosphorylation;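 active means inhibition above the mean of all tested compounds plus 3 SD, set per screening campaign, cut at about 24% in these data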
SKKanGAS inh = inhibitors of SKKanGAS S. pyogenes growth in kanamycin (SK-promoter or general growth effect); BacTiter-Glo, 6 h; inhibition, % at 7.5 µM; 300,000 tested, 1.3% active;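 active means mean replicate score, as percent of positive control median, at least 50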;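 further: strain carries kanamycin resistance gene driven by streptokinase promoter and grows in 40 µg/ml kanamycin; loss of luminescence reflects streptokinase promoter inhibition or plain growth inhibition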
Numbers stand for hits; . = inactive; ? = inconclusive; / = no result shown; ! = repeats disagree.

SMILES | WT yeast gro inh | PHOSPHO1 inh | Rtt109 Vps75 | Platelet DG rel | TPT1 inhibitor | SKKanGAS inh
CC(C)=CCC12Oc3cc(O)ccc3C1(O)Oc1cc3c(c(O)c1C2=O)C=CC(C)(C)O3 (centres undefined) | / | / | / | . | . | 105
Cc1nn(-c2ccccc2)c(C)c1/C=N/NC(=O)c1cc(-c2cccs2)[nH]n1 | . | . | . | . | . | .
CNC(=S)Nc1ccc(C(N)=O)cc1 | . | . | . | 58.2 | . | .
Cc1nn(-c2ccccc2)c(C)c1/C=N/NC(=O)c1cc(-c2ccc(Br)s2)[nH]n1 | . | . | . | . | . | 50.7
COc1ccc(-c2cc3nc(C)cc(-c4ccc(OC)cc4)n3n2)cc1 | / | . | . | . | . | .
NNC(=O)c1[nH]c2ccc([N+](=O)[O-])cc2c1-c1ccccc1 | / | . | . | . | . | .
COC(=O)c1ccc(NC(=O)COC(=O)COc2cccc3c2OC(C)(C)C3)cc1 | / | / | . | / | / | /
COc1ccc(CCNC(=O)c2ccc3nc(-c4ccco4)c(-c4ccco4)nc3c2)cc1OC | . | 70 | / | / | . | /
O=C1c2ccc3c4c(ccc(c24)C(=O)N1c1cccc(O)c1)C(=O)N(c1cccc(O)c1)C3=O | / | . | . | . | . | 65
Cc1cccc(N/N=C/c2ccc(O)c(O)c2O)c1 | / | . | . | . | . | .
CCOC(=O)C1(Cc2cccc(OC)c2)CCCN(Cc2nccn2CC)C1 (centres undefined) | . | 60 | . | . | . | .
Cc1cc(CSc2ccc(Cl)cc2)ccc1N | / | / | . | / | / | /
COc1ccc(OCC(=O)NNC(=S)NC(=O)C2CCCCC2)cc1 | / | . | . | . | . | 64
S=C(NCCc1ccccc1)Nc1ccccc1Cl | . | . | . | . | . | .
Cc1cccc(NC(=O)c2ccc(COc3ccc(Cl)cc3Cl)o2)n1 | 60 | . | . | . | . | .
CCOC(=O)c1nn(-c2ccccc2C)c(=O)cc1OCC(=O)Nc1cccc(OC)c1 | / | / | . | . | . | .
COc1ccc(C(=O)NC(=S)NNC(=O)Cc2cccs2)cc1 | . | 100.3 | . | . | . | .
S=C(NCC1CCCO1)NC12CC3CC(CC(C3)C1)C2 (centres undefined) | 68 | . | . | . | . | .
CN(C)CCNc1nc2sc3c(c2c(=O)n1CCc1ccccc1)CCCCC3 | / | . | . | . | . | .
COc1ccc(CCNC(=O)COc2cccc(-n3cnnn3)c2)cc1 | / | / | . | / | / | /
CC(OC(=O)c1ccc(NC(=O)CC#N)cc1)C(=O)NC(=O)NC1CCCCC1 (centres undefined) | / | . | . | . | . | 59
Fc1ccccc1C1c2cccn2CCN1C(=S)Nc1cccc(Br)c1 (centres undefined) | 59 | . | . | . | . | .
O=C(Nc1ccccc1N1CCOCC1)c1cc(F)cc(F)c1 | 74.4 | . | . | . | . | .
CCN(CC)c1ccc(/C=N/NC(=S)NCc2ccccc2)c(O)c1 | . | . | . | . | . | 64
CCCCc1ncc(CN2CCC(n3nccc3NC(=O)c3ccccc3Cl)CC2)[nH]1 | / | . | . | . | . | .
SMILES | WT yeast gro inh | PHOSPHO1 inh | Rtt109 Vps75 | Platelet DG rel | TPT1 inhibitor | SKKanGAS inh
CSc1ccc(CNC(=O)Cc2ccc(NC(=O)C3=C(C)OCCS3)cc2)cc1 | / | . | . | . | . | .
Cc1ccc(C(=O)Nc2ccc(S(=O)(=O)Nc3cnc4ccccc4n3)cc2)cc1 | / | . | . | . | . | .
Cc1cc(N/N=C/c2cccc(Cl)c2)nc(-n2nc(C)cc2C)n1 | / | . | . | . | . | 104
CCCCC(=O)Nc1ccc(Br)cn1 | . | . | . | . | . | .
CC1=CC(C)C2C(=O)N(CCC[N+](C)(C)C)C(=O)C2C1 (centres undefined) | . | 94 | . | . | . | .
Cc1cc(C)c(NC(=O)CN2C(=O)CC(C)S(=O)(=O)c3ccccc32)c(C)c1 (centres undefined) | / | . | . | . | . | .
CCOC(=O)/C(C#N)=C/C=C1/C=CC=CN1C | / | . | . | . | . | .
Cc1nc(SCC(=O)NC(=O)NCCC(C)C)c2c(-c3cccs3)csc2n1 | . | . | ? | . | . | .
O=S(Cc1ccc(Br)cc1)Cc1nnc(SCc2ccc(Br)cc2)n1-c1ccccc1 (centres undefined) | 82 | . | . | . | . | .
CCOC(=O)N1CCC(N2C(=O)c3ccccc3C2=O)CC1 | . | 99.1 | . | . | . | .
C(=C\c1ccccc1)/CSc1nnc(-c2ccncc2)n1Cc1ccco1 | . | 64.1 | . | . | . | .
COc1cc(C(=O)Nc2nnc(CC(=O)NCc3ccccc3)s2)cc(OC)c1OC | / | . | . | . | . | .
O=C(N=Nc1c(O)[nH]c2ccccc12)c1cccc(S(=O)(=O)N2CCCCC2)c1 | . | . | . | . | . | .
Cc1cc(C)c(NC(=O)CSCc2c(C)noc2C)c(Cl)c1 | / | / | . | / | / | /
CCC(NC(=O)c1ccccc1NC(=O)c1ccccc1)C(=O)OC (centres undefined) | 77.3 | . | / | . | . | .
Cc1ccc(C(=O)COC(=O)c2cnccn2)cc1 | . | . | . | . | . | .
COCCn1c(SCC(=O)c2ccc(Cl)cc2)nnc1C(C)C | . | 75 | . | . | . | .
COc1ccc(N2CCN(C(c3cccs3)C(C)NC(=O)C(=O)N3CCOCC3)CC2)cc1 (centres undefined) | / | 65 | . | . | . | .
COc1ccc(/C=N/n2c(=S)n(C)c3ccccc32)cc1OC | . | 73 | . | . | . | .
N#C/C(=C/c1ccc(-c2ccc([N+](=O)[O-])cc2)o1)c1nnc(N2CCOCC2)n1-c1ccccc1 | / | / | . | / | / | /
O=C(Nc1nccs1)C1CCCN1/C=C/C(=O)C(F)(F)F (centres undefined) | / | . | . | . | . | .
COc1ccc(Cl)cc1C(=O)Nc1ccncc1 | / | . | . | . | . | .
O=C(NCC(=O)N1CC=C(c2ccccc2)CC1)c1ccc(F)cc1 | / | / | . | / | / | /
COC(=O)c1sccc1NC(=O)Nc1ccccc1F | . | 63 | . | . | . | .
CCCS(=O)(=O)c1cnc(C2COc3ccccc3O2)nc1N (centres undefined) | / | / | . | 66 | . | .
Cc1cccc(-n2c(CCn3nc(C)c([N+](=O)[O-])c3C)n[nH]c2=S)c1 | . | 96.9 | . | . | . | .
COc1ccc(-c2nnc(SCC(=O)c3ccc(C)o3)o2)cc1 | . | . | . | . | / | .
CCN(Cc1ccccc1)S(=O)(=O)c1ccc(C(=O)Nc2nnc(C3CC3)o2)cc1 | . | . | . | . | . | 97.6
O=[N+]([O-])c1ccc(-c2csc3[n+]2CCS3)cc1 | 72 | 80 | . | . | . | .
CCn1c(-c2ccc(OC)c(OC)c2)n[nH]c1=S | . | . | . | . | . | .
